TSG101-PTAP inh – blocks PTAP binding to human TSG101, validation; Q99816; Fluorescence polarization, FITC-PTAP peptide/Tsg101, 20 min; Potency, µM (doses to about 115 µM), actives largely listed as inhibitors; 44,000 tested, under 10 active; AID 1347069; also: potency is read from the fitted curve at half-maximal effect; 0% is about no effect
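Read-out is FITC fluorescence polarization. Compounds were added to Tsg101 binding domain (10 uM final), then FITC-PTAP peptide (50 nM final), 20 min at r.t. Total S+P intensity flags fluorescent compounds.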
HTT-AS promoter – activators of huntingtin-antisense promoter activity; HEK293 HTT-AS promoter firefly luciferase reporter, 24 h; response scale: percent change from vehicle, -100% = no light; Potency, µM (doses to about 57.5 µM), for inactives: at the highest dose activity change, positive = activation, most hits filed as activators; 48,000 compounds, 0.24% hits; AID 1508624; also: potency is read from the fitted curve at half-maximal effect; nearly all actives have a fitted effect of over 55% in size
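HEK293 cells carrying firefly luciferase reporters were seeded at 2,500 per well in Opti-MEM and cultured for 24 h. They were then treated with compounds at up to 57.5 uM final for 24 h at 37 degrees C before Dual-Glo luminescence readout.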
GALK inhibitor – inhibitors of human galactokinase (GALK); P51570; recombinant GALK, Kinase-Glo ATP luminescence, 1 h; Potency, µM (highest dose often 57.5 µM), for inactives: at the highest dose activity, negative = inhibition, hits mostly inhibitors; 44,000 tested, under 10 active; AID 1347072;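 also: plate controls were full GALK reaction for no effect and reaction lacking GALK for full effect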
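Luminescent ATP-depletion readout (Kinase-Glo Plus) after 1 h room-temperature incubation of human GALK (5 nM) with galactose 100 µM and ATP 35 µM, pH 8.0 HEPES/Mg2+ buffer; compounds tested in qHTS format.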
HTT promoter inh – HTT promoter inhibition; HEK293 HTT promoter firefly luciferase reporter, 24 h; Potency, µM (series often up to 57.5 µM), inactives show at the top dose activity change, negative = inhibition, most hits filed as inhibitors; 48,000 compounds, 0.93% hits; AID 1508623; also: potency is read from the fitted curve at half-maximal effect; nearly all actives have a fitted effect of over 50% in size
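HEK293 cells carrying firefly luciferase reporters were seeded at 2,500 per well in Opti-MEM and cultured for 24 h. They were then treated with compounds at up to 57.5 uM final for 24 h at 37 degrees C before Dual-Glo luminescence readout.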
NTMT1 inhibitor – blocks human N-terminal methyltransferase 1 activity. Potency, µM (series often up to 114 µM), for the others: top-dose activity change, negative = inhibition, usual class: inhibitors. NTMT1 MTase-Glo SAH luminescence, purified enzyme. AID 1645870. Q9BV86. 59,000 compounds, 2.5% hits;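 also: potency is read from the fitted curve at half-maximal effect; plate controls were DMSO vehicle for no effect and no enzyme for full effect; nearly all actives have a fitted effect of over 65% in size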
Target sequence (Q9BV86 whole entry, looked up): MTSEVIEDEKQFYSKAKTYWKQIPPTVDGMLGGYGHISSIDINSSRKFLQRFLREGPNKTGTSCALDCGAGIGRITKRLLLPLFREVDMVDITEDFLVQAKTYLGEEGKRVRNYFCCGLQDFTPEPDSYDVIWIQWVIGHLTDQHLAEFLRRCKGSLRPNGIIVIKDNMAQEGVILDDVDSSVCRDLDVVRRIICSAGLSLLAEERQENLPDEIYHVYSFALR
OvCa metastasis – ovarian cancer metastasis inhibition, 3D TME model | Potency, µM (titrated, usually from 45.8 µM), for the others: at the top dose activity change, negative = inhibition, actives largely listed as inhibitors | 46,000 compounds, 0.1% hits | SKOV3ip1-GFP adhesion/invasion on 3D omental model, fluorescence;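 also: potency is read from the fitted curve at half-maximal effect; plate controls were DMSO wells for no effect and tomatine positive control wells for full effect; nearly all actives have a fitted effect of over 65% in size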
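qHTS, 4-pt dose (0.36-46 umol/L); SKOV3ip1-GFP, 1,200 cells/well, no FBS; primary omental fibroblast/mesothelial co-culture 48 h pre-grown; 2 h RT + 16 h 37 C; PBS wash, 4% PFA; GFP count 488/509 nm.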
Sfp qHTS opt – Sfp PPTase inhibition, chemistry optimization; shares compounds with NTMT1 inhibitor; purified Sfp PPTase enzyme activity, qHTS; Potency, µM (titrated, usually from 114 µM), inactives show top-dose activity change, negative = inhibition, actives largely listed as inhibitors; 230 compounds, 78% hits
Bsub HM489 growth – Sfp PPTase inhibitors: growth inhibition of B. subtilis HM489. shares compounds with NTMT1 inhibitor. Potency, µM (highest dose often 114 µM), inactives show at the top dose activity change, negative = inhibition, most hits filed as inhibitors. 220 compounds, 50% hits. B. subtilis HM489 (acpS-) growth, BacTiter-Glo, 5 h. AID 540353
Sfp PPTase gel – inhibitors of Bacillus subtilis Sfp PPTase, gel-based followup; 220 compounds, 54% hits; purified Sfp PPTase, gel-based product detection; Potency, µM (doses to about 250 µM), for the others: at the highest dose activity change, negative = inhibition, actives largely listed as inhibitors; shares compounds with NTMT1 inhibitor; AID 540355
Sfp inh SAR2 – Sfp phosphopantetheinyl transferase inhibition, SAR round 2; Potency, µM (top dose mostly 57.1 µM), inactives show at the highest dose activity change, negative = inhibition, actives largely listed as inhibitors; purified Sfp enzyme, PPTase activity, qHTS; 230 compounds, 87% hits; shares compounds with NTMT1 inhibitor
HSD17B4 inh – HSD17B4 (human) inhibition, HPGD counter-screen; shares compounds with NTMT1 inhibitor; purified HSD17B4, estradiol/NAD+, NADH fluorescence; Potency, µM (doses to about 57.1 µM), without a hit: top-dose activity change, negative = inhibition, usual class: inhibitors; 230 compounds, 10% hits; AID 743187
ALDH1A1 counter – inhibits human ALDH1A1, off-target for HPGD inhibitors; shares compounds with NTMT1 inhibitor; 230 compounds, 93% hits; recombinant ALDH1A1, NADH fluorescence, propionaldehyde/NAD+; AID 743195; Potency, µM (highest dose often 57.1 µM), without a hit: at the top dose activity change, negative = inhibition, most hits filed as inhibitors
NNMT counter – counter-screen for NTMT1 inhibitors: human NNMT inhibition; shares compounds with NTMT1 inhibitor; NNMT MTase-Glo luminescence, SAH detection; Potency, µM (top dose mostly 57.1 µM), for inactives: top-dose activity, negative = inhibition, actives largely listed as inhibitors; 120 compounds, 10% hits; AID 1645878
Target sequence (P40261 whole entry, looked up): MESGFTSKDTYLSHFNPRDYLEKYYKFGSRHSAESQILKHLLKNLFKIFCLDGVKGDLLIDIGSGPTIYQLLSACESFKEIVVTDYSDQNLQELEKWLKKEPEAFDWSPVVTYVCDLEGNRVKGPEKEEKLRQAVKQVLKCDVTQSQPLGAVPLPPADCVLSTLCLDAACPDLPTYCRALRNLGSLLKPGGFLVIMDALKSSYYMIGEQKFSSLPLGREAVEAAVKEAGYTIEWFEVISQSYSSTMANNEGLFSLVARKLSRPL
Numbers without * were called inactive; i = inactive; ? = inconclusive; / = not tested or not shown; ! = repeats disagree; [ ] = another dose, or the depositor's remark. Sampled rows, rich in hits. Any-hit rate of the full collection: about 2.5%. Calls follow the shape of the dose curve; as a rule, active = well fitted curve in the direction sought with a large enough effect; inconclusive = small, poorly fitted or top-dose-only effect, or another doubt; inactive = no such curve, though single readings can be large; an effect the other way counts as inactive or inconclusive.

SMILES | TSG101-PTAP inh | HTT-AS promoter | GALK inhibitor | HTT promoter inh | NTMT1 inhibitor | OvCa metastasis | HSD17B4 inh | ALDH1A1 counter | NNMT counter | others
N#Cc1cccc(-c2c[nH]c3ncnc(N4CCOCC4)c23)c1 | / | / | / | / | 16µM* | / | / | / | ?
C/C(=N\N=C(N)N)c1cc(NC(=O)CCCCCCCCC(=O)Nc2cc(/C(C)=N/N=C(N)N)cc(/C(C)=N/N=C(N)N)c2)cc(/C(C)=N/N=C(N)N)c1 | / | / | / | / | 5.6µM* | / | / | / | ?
Cc1ccnc(NC(=S)N2CCNCC2)c1 | / | / | / | / | ? | / | 10% | 27µM* | / | Sfp qHTS opt=4%;Bsub HM489 growth=?;Sfp PPTase gel=-52%;Sfp inh SAR2=14µM*
S=C(Nc1cc(Cl)ccn1)N1CCN(c2ccc3ccccc3n2)CC1 | / | / | / | / | ? | / | -23% | i | / | Sfp qHTS opt=?;Bsub HM489 growth=26µM*;Sfp PPTase gel=?;Sfp inh SAR2=7.2µM*
Cc1ccnc(CC(=S)N2CCN(c3cccc(C(F)(F)F)c3)CC2)c1 | / | / | / | / | 0% | / | ? | 9.6µM* | / | Sfp qHTS opt=24µM*;Bsub HM489 growth=?;Sfp PPTase gel=10µM*;Sfp inh SAR2=?
COc1nc2sc(C(=O)NC3CC3)c(N)c2c(C)c1Cl | / | / | / | / | 21%[57.5 µM] | / | / | / | /
CCc1ccc(OCC(=O)Nc2ccc(Cl)c(-c3nc4cc(C)cc(C)c4o3)c2)cc1 | i | / | 0% | / | / | i | / | / | /
Cc1oc(-c2cccc(Cl)c2)nc1CN1CCC(C(=O)NCCCN2CCN(c3ccc(F)cc3)CC2)CC1 | i | -46% | 2% | ? | ? | i | / | / | /
CCn1c2c(c(=O)n3ncc(C(=O)Nc4cc(Cl)ccc4OC)c13)CN(Cc1ccc(OC)cc1)CC2 | i | -19% | -6% | -3% | -19% | -7% | / | / | /
COc1cc(C(=O)Nc2cc(C)ccc2OCc2cc(=O)n3cc(C)sc3n2)cc(OC)c1OC | i | -13% | -1% | -8% | 3% | -5% | / | / | /
CCS(=O)(=O)c1ccc(C(=O)N2CCN(c3nc4c(OC)ccc(C)c4s3)CC2)cc1 | i | -37% | 0% | ? | -3% | i | / | / | /
COc1ccc(-c2ccc(=O)n(CC(=O)NCCc3ccccc3)n2)cc1OC | / | / | / | / | -3% | / | / | / | /
CC1(C(=O)O)CCCC2(C)C3CCC4CC3(CCC12)CC4(O)CO (configuration not stated) | / | / | / | / | -8%[29.8 µM] | / | / | / | /
COc1ccccc1C(=O)N1CCc2cc(-c3nc(NC(=O)Cc4ccc5c(c4)OCO5)sc3C)ccc21 | / | / | / | / | -3% | / | / | / | /
CC1Cc2cc(S(=O)(=O)NCCc3ccc(Cl)cc3)ccc2N1C(=O)C1CCC1 (configuration not stated) | i | / | 3% | / | / | 1% | / | / | /
Cc1c(-c2ccccc2)oc2c(C(=O)OCCN3CCCCC3)cccc2c1=O | / | -19% | / | -7% | ? | / | / | / | /
Cc1cc(N2CCC(C)CC2)nc2ccc(NC(=O)CCC(=O)N3CCN(c4cccc(C(F)(F)F)c4)CC3)cc12 | i | -9% | -7% | ? | 0% | -7% | / | / | /
NCC(CNc1nc(Nc2cccc(NC(=O)N3CCCC3)c2)ncc1I)C(=O)c1cccs1 (configuration not stated) | / | / | / | / | ? | / | / | / | ?
CCOC(=O)C1=C(CN2CCN(c3ccc(OC)cc3)CC2)NC(=O)NC1c1ccc(OC)cc1 (configuration not stated) | i | -25% | 1% | ? | ? | -14% | / | / | /
Cc1ccnc(NC(=S)N2CCN(c3ccc(Cl)cc3Cl)CC2)c1 | / | / | / | / | ? | / | -18% | 5.4µM* | / | Sfp qHTS opt=1.9µM*;Bsub HM489 growth=8.3µM*;Sfp PPTase gel=13µM*;Sfp inh SAR2=0.73µM*
